High-throughput results (PubChem BioAssay)
TDP1 cell noCPT: qHTS for Inhibitors of human tyrosyl-DNA phosphodiesterase 1 (TDP1): qHTS in cells in absence of CPT; DT40 Tdp1-/- hTDP1 cells, no CPT, ATP luminescence, 48 h; Potency, µM (top dose mostly 46.2 µM), without a hit: at the highest dose activity change, negative = growth inhibition, usual class: inhibitors; 420,000 tested, 15% active; AID 686978, 2013; further: potency means the concentration at half of the fitted maximal effect; nearly all actives have a fitted effect of over 55% in size
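Chicken DT40 Tdp1-/- cells complemented with human TDP1, screened without camptothecin (DMSO vehicle only), 400 cells/well. Compounds pin-transferred, cells incubated at 37 °C for at least 48 hr. Growth read as ATP-dependent luminescence (CellTiter-Glo, 30 min at RT).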
IL1B secr inh: inhibitors of inflammasome signaling (IL-1 beta secretion); activity change, % at 57.5 µM; 360,000 tested, 4.7% active; THP-1 LPS/ATP IL-1B secretion, AlphaLISA, 16 h; hits give low values; in the data active means activity change below about -50%; inconclusive means mostly about -30% to -49%
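Secreted IL-1B measured by AlphaLISA bead assay after 16 h compound exposure of THP-1 cells; compounds (final up to 57.5 uM) added 1 h before LPS (250 ng/mL) and ATP (1.25 mM) stimulation; lower signal means less secretion.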
DT40 TDP1 CPT: growth inhibition of DT40 Tdp1-/-;hTDP1 cells with camptothecin (screen for TDP1 inhibitors) | chicken DT40 Tdp1-/-;hTDP1 cells + 20 nM CPT, ATP luminescence, 48 h | Potency, µM (titrated, usually from 46.2 µM), for the others: at the highest dose activity change, negative = growth inhibition, most hits filed as inhibitors | 420,000 tested, 12% active | AID 686979; further: potency means the concentration at half of the fitted maximal effect; nearly all actives have a fitted effect of over 55% in size
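Chicken DT40 Tdp1-/- cells complemented with human TDP1, 400 cells/well, exposed to compounds plus 20 nM camptothecin for at least 48 h at 37 C; viability read as ATP content by CellTiter-Glo luminescence.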
HT1080 IDH1KD tx: toxicity to HT-1080 IDH1 knockdown cells (counter line). HT-1080 IDH1 knockdown viability, ATP luminescence, 48 h. Potency, µM (doses to about 46.1 µM), for inactives: at the highest dose activity, negative = toxicity, usual class: cytotoxic. 360,000 tested, 2% active;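 further: potency means the concentration at half of the fitted maximal effect; 0% = DMSO wells and -100% = cell-free medium wells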
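Luminescent ATP read-out (CellTiter-Glo, 10 min at room temperature) after 48 h compound exposure at 37 °C gave viability of IDH1-knockdown HT-1080 cells. Activity was normalised to DMSO and cell-free wells, then fitted as concentration-response curves.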
HT1080NT lethal: kills 2HG-producing HT-1080-NT fibrosarcoma cells; HT-1080-NT fibrosarcoma viability, CellTiter-Glo ATP luminescence, 48 h; AID 686970; 360,000 tested, 1.6% active; Potency, µM (doses to about 46.1 µM), without a hit: at the top dose activity, negative = less viability, hits mostly cytotoxic;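 further: NT is the 2HG producing partner of a matched IDH1 knockdown line; potency means the concentration at half of the fitted maximal effect; 0% = DMSO-treated cells and -100% = media-only wells without cells; nearly all actives have a fitted effect of over 55% in size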
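Viability of the 2HG-overproducing fibrosarcoma line after 48 hours of compound exposure at 37 degrees C was determined by luminescence with CellTiter-Glo, and concentration-effect curves were then fitted and categorized.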
* hit, by the source's call. Hits are enriched below; roughly 19% of the tested compounds scored in any of these assays. Unless noted, the call rests on the fitted dose curve; in most records, active means well fitted curve in the direction sought with a large enough effect; inconclusive means small, poorly fitted or top-dose-only effect, or another doubt; inactive means no such curve, though single readings can be large; an effect the other way counts as inactive or inconclusive. Unless noted, on the % scale 0 is the no-effect control and ±100 the full control effect.

COc1ccc(CCNS(=O)(=O)c2ccc3c(c2)NC(=O)CCS3)cc1OC was read as TDP1 cell noCPT inconclusive, IL1B secr inh 24, DT40 TDP1 CPT 12µM*, HT1080 IDH1KD tx inconclusive and HT1080NT lethal -12%.
O=[N+]([O-])c1ccc(Cl)c(NC2=NCCCCC2)c1 was read as TDP1 cell noCPT 1%, IL1B secr inh 16, DT40 TDP1 CPT 7%, HT1080 IDH1KD tx 10% and HT1080NT lethal 13%.
Screening O=C(CN(Cc1ccccc1)C(=O)c1cccc([N+](=O)[O-])c1)Nc1c(Cl)cc(Cl)cc1Cl returned TDP1 cell noCPT 12µM*, IL1B secr inh -1, DT40 TDP1 CPT 8.2µM*, HT1080 IDH1KD tx -15% and HT1080NT lethal -16%.
Screening Cn1c(=O)c2c(nc(CN3CCN(C(c4ccccc4)c4ccccc4)CC3)n2CCCO)n(C)c1=O returned TDP1 cell noCPT 21µM*, IL1B secr inh -5, DT40 TDP1 CPT inconclusive, HT1080 IDH1KD tx -22% and HT1080NT lethal -4%.
For CCOc1cc(N2CCOCC2)c(OCC)cc1NC(=O)COC(=O)CCOc1ccc(C(C)(C)C)cc1 the results were TDP1 cell noCPT inconclusive, IL1B secr inh 6, DT40 TDP1 CPT inconclusive, HT1080 IDH1KD tx 12% and HT1080NT lethal 14%.
For O=C(NCCCCc1ccccc1)c1cccc([N+](=O)[O-])c1 the results were TDP1 cell noCPT 16µM*, IL1B secr inh -5, DT40 TDP1 CPT 18µM*, HT1080 IDH1KD tx 0% and HT1080NT lethal 19%.
